The record followed here is the supplement of paper PMC6555819.

What all share (experiment): PBM binding z-score (relative to random genomic background probes); higher = stronger binding; sequences stand for … in GC…GCGATTGACAGCGTAGAATGAAGG
The subject of assay [1] is RARb homodimer (NR concentration 270 nM). A digest of the protocol: (§1)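 Binding z-scores take random background probes as their reference. They come from custom Agilent 4×180K protein-binding microarrays incubated 1 h with ligand-free nuclear receptor dimers, with antibodies against each partner (one per run) detecting binding. Scanned fluorescence was regression-normalized.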

Assay [2] relates to RARg:RXRa (NR concentration 270 nM, RXRa partner concentration 90 nM). A digest of the protocol: as §1
Assay [3] has as its system RARg homodimer (NR concentration 270 nM). Put shortly: as §1
In assay [4] the test system is RXRa DBDmut IVT, anti-RXR (DBD mutation: RXRa K156A/R161A, NR concentration 90 nM). A digest of the protocol:
as §1

In assay [5] the test system is RXRa homodimer (NR concentration 180 nM). Put shortly:
as §1

For assay [6], the system named is THRa:RXRa (NR concentration 90 nM, RXRa partner concentration 90 nM). A digest of the protocol: as §1
Assay [7] deals with THRa homodimer (NR concentration 90 nM). A digest of the protocol: as §1
The subject of assay [8] is VDR homodimer (NR concentration 270 nM). Put shortly:
as §1

In the case of ATCTCTAGGTAACAAGATCAGTGAAAGAGAGGAC, the PBM binding z-score in assay [1] is 0.262; in assay [2], 0.574; in assay [3], 0.868; in assay [4] it was -0.259; in assay [5], 0.265; in assay [6] it was 0.927. Besides, the PBM binding z-score came out at 0.466 in assay [7] and 0.364 in assay [8].
Turning to TCTGCTAGGTCAACGATGGCCAGCTAATCTGCTA, the PBM binding z-score in assay [1] is 2.85; in assay [2] it was 3.75; in assay [3] it was 4.72; in assay [4], 0.868; in assay [5], 2.35; in assay [6], 2.6. For the same sequence, the figures for the PBM binding z-score in assay [7] and in assay [8] were 0.486 and -0.708, respectively.
For ATCGAAAGGTCGTGAGGTGAATATACAGAAAGGC, the PBM binding z-score in assay [1] was 3.06; in assay [2], 4.98; in assay [3], 3.95; in assay [4], 1.72; in assay [5] it was 5.61; in assay [6], 3.72. Also, the PBM binding z-score in assay [7] is 1.77; in assay [8], 1.24.
With TCGAGTAGGTTACCAATGCGGCATTCAGCTTTCT, the PBM binding z-score is -0.23 in assay [1]; 0.0889 in assay [2]; 0.12 in assay [3]; 0.365 in assay [4]; 0.498 in assay [5]; -0.131 in assay [6]. Moreover, the PBM binding z-score in assay [7] is -0.859; in assay [8], -0.937.
Turning to CGTCCAAGGTCATAGGAAGTCAGTGAAGACAGAT, the PBM binding z-score in assay [1] is 3.7; in assay [2], 5.5; in assay [3] it was 5.7; in assay [4], 3.77; in assay [5], 5.28; in assay [6], 3.81. Also, the PBM binding z-score in assay [7] is 2.31; in assay [8] it was 2.43.
Turning to ACTATTAGTTGACTTAAGGCAACCGATACGACGC, the PBM binding z-score in assay [1] was found to be 0.11; in assay [2], 0.623; in assay [3], 0.592; in assay [4], 0.8; in assay [5] it was 0.347; in assay [6], 2.4. In addition, the PBM binding z-score was 0.592 in assay [7] and 0.124 in assay [8].
On to CGTCCAGGGTCAAGGTCAGTGAAAGAGACTCGAA, for which the PBM binding z-score in assay [1] was 4.96; in assay [2] it was 6.51; in assay [3] it was 6.69; in assay [4], 2.77; in assay [5] it was 6.61; in assay [6], 4.19. Further, the PBM binding z-score in assay [7] was 2.79; in assay [8], 2.98.
Turning to TCTGCTAGGGCAGTTGGTCAGCTAACGAGCTGCC, the PBM binding z-score in assay [1] was 0.33; in assay [2], -0.0411; in assay [3], 0.49; in assay [4], -0.0574; in assay [5], -0.74; in assay [6], -0.754. For the same sequence, the PBM binding z-score was -0.968 in assay [7] and -1.08 in assay [8].
Turning to AGAACGAGGTTATACGTAGATCAGGGAAGAAAGT, the PBM binding z-score is 0.438 in assay [1]; 1.69 in assay [2]; 1.07 in assay [3]; 1.54 in assay [4]; 2.02 in assay [5]; 1.41 in assay [6]. In addition, the PBM binding z-score in assay [7] was found to be 0.179; in assay [8] it was 0.807.
With TCGAGTAGGTTAGGCGCATTCAGAATGGCGTCGA, the PBM binding z-score in assay [1] was -0.314; in assay [2], -0.45; in assay [3] it was -0.527; in assay [4], -0.0106; in assay [5], -0.118; in assay [6], -0.415. The PBM binding z-score is -0.996 in assay [7] and -0.809 in assay [8].
For CGTCCAAGGTCAGCAGGTCCGTGAAAGCGACGTG, the PBM binding z-score stood at 4.13 in assay [1]; 5.15 in assay [2]; 5.97 in assay [3]; 2.96 in assay [4]; 3.76 in assay [5]; 3.59 in assay [6]. The PBM binding z-score was 1.92 in assay [7] and 2.71 in assay [8].
As for AATACAGGGTCATCGTAGGCCAGACTACGCACAG, the PBM binding z-score came out at 2.36 in assay [1]; 5.54 in assay [2]; 5.13 in assay [3]; 3.61 in assay [4]; 6.23 in assay [5]; 4.74 in assay [6]. Further, the values for the PBM binding z-score in assay [7] and in assay [8] were 1.68 and 2.65, respectively.
For TCATATAGGTGATACAGGTGAAAGTCGGCATCTA, the PBM binding z-score in assay [1] turned out to be 1.08; in assay [2], 0.874; in assay [3] it was 0.742; in assay [4] it was 1.16; in assay [5], 1.34; in assay [6] it was 0.983. Also, the results for the PBM binding z-score in assay [7] and in assay [8] were 0.0719 and 0.258, respectively.
For CGTCCAATGTCATAGGAGGTCAGTGAAGACAGAT, the PBM binding z-score worked out at 3.62 in assay [1]; 3 in assay [2]; 3.4 in assay [3]; 0.694 in assay [4]; 2.17 in assay [5]; 4.28 in assay [6]. Besides, the PBM binding z-score in assay [7] was 0.745; in assay [8], 1.64.
